According to PubChem BioAssay (EPA / NIEHS):
Records with an inconclusive call do not appear. Calls of active or inactive are those of the source. The calls were made as follows: active = hit-call score of the fitted dose curve at least 0.9, where 1 is the maximum; inconclusive = response in the unintended direction; inactive = score below 0.9.

Target: human Retinoic Acid Receptor gamma (RARg), RARG (gene 5916) (UniProt P13631)
Assay: ATG_RARg_TRANS: Attagene TRANS-FACTORIAL HepG2 Assay for human Retinoic Acid Receptor gamma (RARg) (AID 2283009)
Method: ATG_TRANS is a cell-based, multiplexed-readout assay that uses HepG2, a human liver cell line, with measurements taken at 24 hours after chemical dosing in a 24-well plate.ATG_RARg_TRANS is one of 30 assay component(s) measured or calculated from the ATG_TRANS assay. It is designed to make measurements of mRNA induction, a form of inducible reporter, as detected with fluorescence intensity signals by Reverse transcription polymerase chain reaction (RT-PCR) and Capillary electrophoresis technology.Data from the assay component ATG_RARg_TRANS was analyzed into 1 assay endpoint. This assay endpoint, ATG_RARg_TRANS, was analyzed in the positive analysis fitting direction relative to DMSO as the negative control and baseline of activity. Using a type of inducible reporter, measures of mRNA for gain-of-signal activity can be used to understand the reporter gene at the transcription factor-level as they relate to the gene RARG. Furthermore, this assay endpoint can be referred to as a primary readout, because this assay has produced multiple assay endpoints where this one serves a reporter gene function. To generalize the intended target to other relatable targets, this assay endpoint is annotated to the nuclear receptor intended target family, where the subfamily is non-steroidal.
Human liver HepG2 cells are transiently transfected with multiple reporter transcription units (MRTUs) in 6-well plates using FuGene 6 reagent (Roche; 3 ml FuGene/1 mg DNA). The MRTU constructs are regulated by a cis-regulating element (promoter). […] A major difference between the CIS and TRANS system is that in CIS activities of endogenous TFs are measured, whereas the TRANS assay evaluates changes in activities of exogenous, chimeric NR-Gal4 proteins. […] At the end of 24 hour incubation, total RNA was isolated using TriZol reagent (Invitrogen). The isolated RNA is then reverse-transcribed using oligo(dT) primer and Mo-MLV reverse transcriptase (Invitrogen) with DNAse I (Ambion) treatment for 30 min. The one-tenth of the produced cDNA was amplified by PCR using Taq DNA polymerase (Invitrogen) and two reporter sequence-specific primers. The PCR products were fluorescently labeled by primer extension with 6-arboxyfluorescein (6-FAM) 5'-labeled reporter sequence-specific primer (2 min at 95 C, 20 s at 68 C and 10 min at 72 C) and these products were digested with 5U of HpaI (New England Biolabs) for 2h at 37 C. […] The raw capillary electrophoresis data was processed using Attagraph software (Attagene).

Sequence of human Retinoic Acid Receptor gamma (RARg), RARG (gene 5916) (P13631 whole entry, looked up): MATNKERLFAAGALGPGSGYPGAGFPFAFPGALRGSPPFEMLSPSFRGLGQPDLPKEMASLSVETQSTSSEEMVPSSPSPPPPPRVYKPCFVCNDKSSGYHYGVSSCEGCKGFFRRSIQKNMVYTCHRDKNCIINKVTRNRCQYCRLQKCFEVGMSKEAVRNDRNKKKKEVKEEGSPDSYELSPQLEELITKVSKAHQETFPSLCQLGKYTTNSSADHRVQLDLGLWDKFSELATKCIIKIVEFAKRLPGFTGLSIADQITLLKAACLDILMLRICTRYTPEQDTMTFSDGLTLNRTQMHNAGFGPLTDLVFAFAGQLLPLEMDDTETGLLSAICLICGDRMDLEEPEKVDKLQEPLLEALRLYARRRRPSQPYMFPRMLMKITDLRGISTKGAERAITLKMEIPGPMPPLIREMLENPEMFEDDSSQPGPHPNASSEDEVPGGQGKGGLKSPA

outcome, inactive:
Cc1c(C)c([N+](=O)[O-])c(C(C)(C)C)c([N+](=O)[O-])c1C
CCOC(=O)Cc1cccc2ccccc12
C=CC(C)(CCC=C(C)C)OC(=O)C(C)C (stereo not given)
Cc1cnc(NC(=O)C2=C(O)c3ccccc3S(=O)(=O)N2C)s1
Nc1ccc(N)c(Cl)c1
CC1(C)[C@H]2CC[C@]1(C)C(=O)C2
C(=CC=Nc1ccccc1)C=CNc1ccccc1
CC(C)(C)C1CCCCC1=O (stereo not given)
C[Si](C)(CCCN)O[Si](C)(C)CCCN
O=c1n(CCO)c(=O)n(CCO)c(=O)n1CCO
Cc1cccc(C(=O)O)c1
C=CC(=O)OCCOC(=O)C=C
CCN(CCC#N)c1ccc(N=Nc2c(Cl)cc([N+](=O)[O-])cc2Cl)cc1
NC(=O)NNC(N)=O
CCCNC(=O)NS(=O)(=O)c1ccc(Cl)cc1
c1c[nH]cn1
CCCCCCOc1cc(C)c(O)c(C)c1C
C1=CCCC1
Cc1cc(C)c(C)c(C)c1
COC(=O)/C=C\C(=O)O
C[Si](C)(C)O[Si](O)(O)O
Cn1c(=O)[nH]c2ncn(C)c2c1=O
C#CC1(O)CC[C@H]2[C@@H]3CCC4=CCCC[C@@H]4[C@H]3CC[C@@]21C (stereo not given in full)
Nc1ccc(N=Nc2ccccc2)c(N)n1
CCCCCCCCCCCCCOP(=O)(O)O
NCCCN1CCN(CCCN)CC1
Clc1nc2ccccc2s1
COC=O
Cc1cc(=O)n(-c2ccccc2)n1C
CCCCCCCC(C)=O
c1ccc(-c2ccccn2)nc1
Cc1ccccc1C
O=C(O)CC(C(=O)O)C(CC(=O)O)C(=O)O (stereo not given)
CC(=O)NS(=O)(=O)c1ccc(N)cc1
O=C1CCCC1
COc1ccc([C@@H]2CC(=O)c3c(O)cc(O[C@@H]4O[C@H](CO[C@@H]5O[C@@H](C)[C@H](O)[C@@H](O)[C@H]5O)[C@@H](O)[C@H](O)[C@H]4O)cc3O2)cc1OC
CC(=O)Oc1ccc(C)cc1
C=C(C)c1cccc(C(C)(C)N=C=O)c1
C=C[Si](C)(C)O[Si](C)(C)C=C
[Cl][Nd]([Cl])[Cl]
